Reference: PubChem BioAssay (NCATS)
Inconclusive results are not listed. Activity calls are given as the source filed them. Calls come from the whole dose curve; as a rule, active = well fitted curve in the direction sought with a large enough effect; inconclusive = small, poorly fitted or top-dose-only effect, or another doubt; inactive = no such curve, though single readings can be large; an effect the other way counts as inactive or inconclusive.

Assays:
[1] = qHTS to identify inhibitors of the type 1 interferon - major histocompatibility complex class I in skeletal muscle: primary screen against the NCATS Pharmaceutical Collection (AID 1347407);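 note: luminescence of HiBiT knocked into endogenous HLA-B as interferon-induced MHC class I level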
How it was run: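 Immortalized human myoblasts (C25cl48) with HiBiT knocked into endogenous HLA-B*08:01 were stimulated with 4 ng/ml IFN-beta and treated with compounds (8-point, 1:5, top 46 uM final) for 24 h at 37 C; HiBiT lytic luminescence read.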

[2] = qHTS to identify inhibitors of the type 1 interferon - major histocompatibility complex class I in skeletal muscle: primary screen against the NCATS Mechanism Interrogation Plate v5.0 (MIPE) Libary (AID 1347411); note: nearly all actives have a fitted effect of over 65% in size
How it was run: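 Immortalized human C25cl48 myoblasts with HiBit knocked into endogenous HLA-B*08:01 were stimulated with 4.0 ng/ml IFN-beta and exposed to compounds (11-point 1:3 titration, top 46 uM final) for 24 hrs at 37 C; HiBiT lytic luminescence measured.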

[3] = target: Protein phosphatase 1D (Homo sapiens) (UniProt O15297); test: RapidFire Mass Spectrometry qHTS Assay for Modulators of WT P53-Induced Phosphatase 1 (WIP1) (AID 1347424);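 note: amount of dephosphorylated VEPPL-S-QETFS peptide product formed by WIP1; series mostly up to about 63 µM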
Chain of Protein phosphatase 1D (Homo sapiens) (O15297 whole entry, looked up): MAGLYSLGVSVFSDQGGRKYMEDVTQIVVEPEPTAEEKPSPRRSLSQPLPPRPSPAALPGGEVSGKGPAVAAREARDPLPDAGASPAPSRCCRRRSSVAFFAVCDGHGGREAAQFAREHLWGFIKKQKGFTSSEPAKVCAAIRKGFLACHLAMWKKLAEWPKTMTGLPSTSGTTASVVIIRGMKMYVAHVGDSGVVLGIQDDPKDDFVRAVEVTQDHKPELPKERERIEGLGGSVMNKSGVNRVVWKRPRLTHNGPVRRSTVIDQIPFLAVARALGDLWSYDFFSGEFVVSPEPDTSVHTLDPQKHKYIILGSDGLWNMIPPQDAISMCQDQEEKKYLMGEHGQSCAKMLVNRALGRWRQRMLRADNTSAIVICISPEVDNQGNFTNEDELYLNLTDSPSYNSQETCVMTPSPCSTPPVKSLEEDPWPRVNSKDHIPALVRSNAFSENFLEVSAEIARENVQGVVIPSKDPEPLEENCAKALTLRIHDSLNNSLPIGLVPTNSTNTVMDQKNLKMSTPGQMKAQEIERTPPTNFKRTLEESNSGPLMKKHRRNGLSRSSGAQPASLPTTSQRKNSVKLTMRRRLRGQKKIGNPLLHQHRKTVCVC
How it was run: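 10 nM WIP1 preincubated with compounds 1 hr at room temperature in pH 7.5 Tris buffer with 30 mM MgCl2, 1 mM TCEP; 2 uM VEPPL-pS-QETFS phosphopeptide for 5 min, formic acid quench; dephosphorylated product quantified by RapidFire MS against labelled standard.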

[4] = target: Protein phosphatase 1D (Homo sapiens) (UniProt O15297); test: Rhodamine-PBP qHTS Assay for Modulators of WT P53-Induced Phosphatase 1 (WIP1) (AID 1347425)
How it was run: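 WIP1 (5 nM final) was preincubated with compound for 1 hour at room temperature. It then dephosphorylated 10 uM VEPPL-pS-QETFS peptide in Tris-HCl pH 7.5 with 30 mM MgCl2. Released Pi was detected by 10 uM Rh-PBP fluorescence (ex 525/em 598 nm) read at 1-min intervals for 11 min, as delta f1 - f0.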

[5] = Primary qHTS for inhibitors of La Crosse Virus (LACV) - induced cell death in SH-SY5Y cells (AID 1508616);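 note: top concentration of the series differs between compounds; higher means more rescue of cells from virus-induced death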
How it was run: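 Luminescent ATP readout (ATPLite 1step, 5 min room temperature) measured rescue from LACV-induced death after 6 days of infection at 0.01 MOI; normalized to infected DMSO wells and uninfected DMSO wells.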

[6] = target: Calcium and integrin-binding protein 1 (Homo sapiens) (UniProt Q99828); test: Primary qHTS for Identification of Calcium Integrin Binding Protein 1 (CIB1) Competitor (AID 1508620);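 note: GST tagged CIB1 binding a fluorescein labelled alphaIIb integrin peptide tracer; top concentration of the series differs between compounds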
Chain of Calcium and integrin-binding protein 1 (Homo sapiens) (Q99828 whole entry, looked up): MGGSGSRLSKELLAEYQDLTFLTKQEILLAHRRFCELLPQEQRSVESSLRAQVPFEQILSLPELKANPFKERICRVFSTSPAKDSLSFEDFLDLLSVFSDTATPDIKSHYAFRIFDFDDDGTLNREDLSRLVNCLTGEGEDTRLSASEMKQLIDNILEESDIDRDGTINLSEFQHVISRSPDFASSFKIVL
How it was run: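 Fluorescence polarization competition: GST-tagged CIB1 (1 uM final) preincubated with compound 15 min at room temperature, then FITC-labelled alphaIIb peptide (100 nM final) added. After 15 min at room temperature, polarization read at Ex 480/Em 540.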

[7] = target: Calcium and integrin-binding protein 1 (Homo sapiens) (UniProt Q99828); test: Confirmatory qHTS for Identification of Calcium Integrin Binding Protein 1 (CIB1) Competitor (AID 1508617); note: nearly all actives have a fitted effect of over 65% in size
How it was run: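 FP competition: CIB1-GST (1 uM final) in 5 mM HEPES pH 7.4, 125 mM NaCl, 5 mM CaCl2, 0.01% Tween20 preincubated 15 min RT with compounds (up to 114 uM), then FITC-alphaIIb peptide (100 nM), 15 min RT; Ex 480/Em 540.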

Measured: outcome

O=c1[nH]c(=O)n([C@H]2C[C@H](O)[C@@H](CO)O2)cc1I
not listed: [7]
inactive: all other assays above

O=C1CC[C@@H](C(=O)O)N1
inactive: [1] | [3] | [4] | [5]

NC(=O)N[C@@H](CCC(=O)O)C(=O)O
inactive: [1] | [3] | [4]

C=CCNC(N)=S
inactive: [1] | [3] | [4] | [5]

C/C=C/C(=O)N(CC)c1ccccc1C
not listed: [6] | [7]
inactive: all other assays above

NC(=O)c1ccc([N+](=O)[O-])cc1Cl
inactive: [1] | [3] | [4]

Cc1cccc(C(=O)O)c1O
inactive: [1] | [3] | [4] | [5]

CCN(CC)CCOC(=O)C(c1ccccc1)c1ccccc1
inactive: [1] | [3] | [4] | [5]

Cc1c(C)c2c(c(C)c1OC(=O)c1cccnc1)CC[C@@](C)(CCC[C@H](C)CCC[C@H](C)CCCC(C)C)O2
inactive: [1] | [3] | [4] | [5]

CC1(C)S[C@@H]2[C@H](NC(=O)C(C(=O)O)c3ccccc3)C(=O)N2[C@H]1C(=O)O (stereo not given in full)
inactive: [1] | [3] | [4]

CC1(C)S[C@@H]2[C@H](N=CN3CCCCCC3)C(=O)N2[C@H]1C(=O)O
inactive: [1] | [3] | [4] | [5]

O=C(O)/C=C/c1ccc(Cn2ccnc2)cc1
inactive: [1] | [2] | [3] | [4]

NCc1ccc(S(N)(=O)=O)cc1
inactive: [1] | [3] | [4] | [5]

Cc1onc(-c2ccccc2)c1-c1ccc(S(N)(=O)=O)cc1
not listed: [7]
inactive: all other assays above

CCN(CC)CCc1nc(-c2ccccc2)no1
inactive: [1] | [3] | [4] | [5]

CCCCCOC(=O)Nc1nc(=O)n([C@@H]2O[C@H](C)[C@@H](O)[C@H]2O)cc1F
not listed: [7]
inactive: all other assays above

OC[C@@H](O)[C@@H](O)[C@H](O)[C@H](O)CO
inactive: [1] | [3] | [4] | [5]

CC(C)CCCC(C)CCCC(C)CCCCC(C)CCCC(C)CCCC(C)C (stereo not given)
inactive: [1] | [3] | [4] | [5]

CC(=O)SC[C@@H](Cc1ccccc1)C(=O)NCC(=O)OCc1ccccc1
inactive: [1] | [3] | [4] | [5]

O=C(O)CCCCC1CCSS1 (stereo not given)
inactive: [1] | [3] | [4] | [5]

CC(=O)Oc1cccc(C)c1
inactive: [1] | [3] | [4] | [5]

CN(C(=O)c1c(O)c2ccccc2n(C)c1=O)c1ccccc1
not listed: [6] | [7]
inactive: all other assays above

O=C(c1ccccc1)C(O)c1ccccc1 (stereo not given)
inactive: [1] | [3] | [4] | [5]

O=C(NCN1CCOCC1)c1cnccn1
inactive: [1] | [3] | [4] | [5]

COc1ccc(NS(=O)(=O)c2ccc(N)cc2)nn1
inactive: [1] | [3] | [4] | [5]

C[C@@H](N)C(=O)O
inactive: [1] | [3] | [4]

C[C@@H]1CCC[C@H](C)N1
inactive: [1] | [3] | [4] | [5]

Cn1c([N+](=O)[O-])cnc1COC(N)=O
not listed: [2] | [7]
inactive: all other assays above

Cc1cc(C)c(NC(=O)CN(CC(=O)O)CC(=O)O)c(C)c1Br
not listed: [2] | [7]
inactive: all other assays above

CCOC(N)=O
inactive: [1] | [3] | [4] | [5]

CCCCCCCC(=O)OCC(COC(=O)CCCCCCC)OC(=O)CCCCCCC
not listed: [2] | [7]
inactive: all other assays above

CC[C@H](C)[C@H](N)C(=O)O
not listed: [2] | [7]
inactive: all other assays above

Cc1[nH]c(C)c(Cl)c(=O)c1Cl
not listed: [2] | [7]
inactive: all other assays above

CCS(=O)(=O)CCn1c([N+](=O)[O-])cnc1C
not listed: [2] | [7]
inactive: all other assays above

Cc1ncc(CO)c(CN)c1O
not listed: [2] | [7]
inactive: all other assays above

CCCOC(=O)c1ccc(N)cc1
inactive: [1] | [3] | [4] | [5]

COC(=O)c1ccccc1C(=O)c1ccc(OCCN2CCCCC2)cc1
not listed: [2] | [7]
inactive: all other assays above

CCN1CC(CCN2CCOCC2)C(c2ccccc2)(c2ccccc2)C1=O (stereo not given)
not listed: [2] | [7]
inactive: all other assays above

O=c1[nH]c2cc(C(F)(F)F)c(N3CCOCC3)cc2n(CP(=O)(O)O)c1=O
not listed: [2] | [7]
inactive: all other assays above

O=C(NCC(O)CO)c1c(I)c(C(=O)NCC(O)CO)c(I)c(N(CCO)C(=O)CO)c1I (stereo not given)
not listed: [2] | [7]
inactive: all other assays above

CNc1c2c(nn1C)CCCC2
inactive: [1] | [3] | [4] | [5]

O=C(O)c1ccc[n+]([O-])c1
not listed: [2] | [7]
inactive: all other assays above

COc1ccc(O)cc1
not listed: [2] | [7]
inactive: all other assays above

CC(C)NC[C@@H](O)COc1ccc(CC(N)=O)cc1
inactive: [1] | [3] | [4] | [5]

Cc1c(C(=O)NCCO)[n+](=O)c2ccccc2n1[O-]
not listed: [2] | [7]
inactive: all other assays above

CCN(CC)CC1CCCCN1CC(=O)N1c2ccccc2C(=O)Nc2cccnc21 (stereo not given)
not listed: [2] | [7]
inactive: all other assays above

CCOc1cc(NC(C)=O)ccc1C(=O)OC
not listed: [2] | [7]
inactive: all other assays above

C=CCOc1ccccc1OCC(O)CNC(C)C (stereo not given)
inactive: [1] | [3] | [4] | [5]

COc1ccc(-c2cc(=O)c3c(O)cc(O[C@@H]4O[C@H](CO[C@@H]5O[C@@H](C)[C@H](O)[C@@H](O)[C@H]5O)[C@@H](O)[C@H](O)[C@H]4O)cc3o2)cc1O
inactive: [1] | [3] | [4] | [5]

CC(=O)Oc1cccc(O)c1
not listed: [2] | [7]
inactive: all other assays above

CC(N)CCCC(C)(C)O (stereo not given)
not listed: [2] | [7]
inactive: all other assays above

O=C(O)Cc1ccc(CCNS(=O)(=O)c2ccc(Cl)cc2)cc1
not listed: [2] | [6]
inactive: all other assays above

COc1ccccc1OCC(O)CO (stereo not given)
inactive: [1] | [3] | [4] | [5]

C[C@H]1COc2c(C3(N)CC3)c(F)cc3c(=O)c(C(=O)O)cn1c23
inactive: [1] | [3] | [4] | [5]

NC(=O)NC1NC(=O)NC1=O (stereo not given)
not listed: [2] | [7]
inactive: all other assays above

CC(=O)N(CC(O)CN(C(C)=O)c1c(I)c(C(=O)NCC(O)CO)c(I)c(C(=O)NCC(O)CO)c1I)c1c(I)c(C(=O)NCC(O)CO)c(I)c(C(=O)NCC(O)CO)c1I (stereo not given)
not listed: [2] | [7]
inactive: all other assays above

O=C(Cn1ccnc1[N+](=O)[O-])NCc1ccccc1
not listed: [2] | [7]
inactive: all other assays above

CC(=O)Nc1ccc(OCCOCCOc2ccc(NC(C)=O)cc2)cc1
not listed: [2] | [7]
inactive: all other assays above

CCCNC(C)(C)COC(=O)c1ccccc1
inactive: [1] | [3] | [4] | [5]

COC(=O)c1ccc(O)cc1
inactive: [1] | [3] | [4] | [5]

CC[C@]12CCCN3CCc4c(n(c5ccccc45)[C@@](O)(C(=O)OC)C1)[C@@H]32
inactive: [1] | [3] | [4] | [5]

CCOC(=O)c1cccnc1
not listed: [2] | [7]
inactive: all other assays above

COc1cc(C(=O)NCCCCCC(=O)O)cc(OC)c1OC
not listed: [2] | [7]
inactive: all other assays above

O=C(O)CCC(=O)O
inactive: [1] | [3] | [4] | [5]

COc1ccc2cc(CCC(C)=O)ccc2c1
not listed: [2] | [7]
inactive: all other assays above

O=C(OOC(=O)c1ccccc1)c1ccccc1
not listed: [2] | [7]
inactive: all other assays above

Cc1ccc(S(=O)(=O)NC(=O)NC2CCCCC2)cc1
not listed: [2] | [7]
inactive: all other assays above

O=C1C(c2[nH]c3ccccc3c2O)=Nc2ccccc21
not listed: [2] | [7]
inactive: all other assays above

C[C@]1(Cn2ccnn2)[C@H](C(=O)O)N2C(=O)C[C@H]2S1(=O)=O
not listed: [2] | [7]
inactive: all other assays above

CCN(CC)S(=O)(=O)c1ccc(C(=O)O)cc1
not listed: [2] | [7]
inactive: all other assays above

NNc1nnc(NN)c2ccccc12
not listed: [2] | [7]
inactive: all other assays above

NC(=O)CC[C@@H](N)C(=O)O
not listed: [2] | [7]
inactive: all other assays above

Cc1ccc(C(C)C)c(O)c1
not listed: [2] | [7]
inactive: all other assays above

NS(=O)(=O)c1cc2c(cc1C(F)(F)F)NCNS2(=O)=O
not listed: [2] | [7]
inactive: all other assays above

Cc1c(NC(=O)c2cccnc2)c(=O)n(-c2ccccc2)n1C
not listed: [2] | [7]
inactive: all other assays above

CN(C/C=C/C#CC(C)(C)C)Cc1cccc2ccccc12
not listed: [2] | [7]
inactive: all other assays above

Cc1cc(-n2nc3ccc(Cl)cc3n2)c(O)c(C(C)(C)C)c1
not listed: [2] | [7]
inactive: all other assays above

CC(=O)Nc1ccc(C(=O)O)cc1
not listed: [2] | [7]
inactive: all other assays above
